This note sets out measurements from the supplement of paper PMC8975748.

Molecules are shown by their SMILES. Where a name gives a salt, the structure may show the parent alone.

The test system of the assay is Saccharomyces cerevisiae BY4741 SeMeCo community. Put plainly: z-score of subpopulation abundance vs DMSO median, subpopulation auxotrophic for U; higher = larger share of this subpopulation than in DMSO controls. The settings on record: 10 µM; 24 h; SM minimal medium; subpopulation (auxotrophy): U. As for the experimental part: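 Fluorescent four-plasmid SeMeCo (self-establishing metabolically cooperating S. cerevisiae BY4741 community; plasmids pH-mRuby2, pL-mWasabi, pU-eCFP, pM-TagRFP657) was grown 24 h in minimal SM medium with each Selleck FDA-approved drug at 10 µM in 384-well plates. Cells were fixed and imaged by high-content confocal microscopy. For each auxotrophic subpopulation (and the prototroph), a z-score gives the deviation from the DMSO vehicle-control population median.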
Regarding `CCN(C)C(=O)Oc1cccc([C@H](C)N(C)C)c1` [Rivastigmine], the “z-score of subpopulation abundance” value is -0.07.
The figure for `O=C(O[C@H]1C[N+]2(CCCOc3ccccc3)CCC1CC2)C(O)(c1cccs1)c1cccs1` [Aclidinium Bromide] is 0.94; for `C[C@@H]1CC[C@H]2[C@@H](C)C(=O)O[C@@H]3O[C@@]4(C)CC[C@@H]1[C@]32OO4` [Artemisinin] it is 0.61.
For `CN(C)[C@@H]1C(=O)C(C(N)=O)=C(O)[C@@]2(O)C(=O)C3=C(O)c4c(O)cccc4[C@@](C)(O)[C@H]3[C@H](O)[C@@H]12` [Oxytetracycline (Terramycin)], the “z-score of subpopulation abundance” value is 0.03.
The figure for `CCC1=C[C@H]2CN3CCc4c([nH]c5ccccc45)[C@](C(=O)OC)(C2)[C@H]13` [Catharanthine] is 0.69; for `CN[C@@H]1[C@@H](O)[C@@H](O[C@@H]2[C@@H](O)[C@H](O[C@H]3O[C@H]([C@@H](C)O)[C@@H](O)[C@H](O)[C@H]3N)[C@@H](N)C[C@H]2N)OC[C@]1(C)O` [Geneticin (G418 Sulfate)] it is -0.18; for `C[N+]1(C)[C@@H]2C[C@@H](OC(=O)[C@H](CO)c3ccccc3)C[C@H]1[C@@H]1O[C@@H]12` [Methscopolamine] it is 0.61.
For the compound `CC[N+](C)(CC)CCOC(=O)C(O)(c1ccccc1)c1ccccc1` [Methylbenactyzine Bromide], the “z-score of subpopulation abundance” value is -0.09.
Consider `C#C[C@]1(O)C=C[C@H]2[C@@H]3CCC4=CC(=O)CC[C@@H]4[C@H]3CC[C@@]21CC` [Gestodene], for which the “z-score of subpopulation abundance” value was -0.99.
For `COc1ccc2c3c([nH]c2c1)C(C)=NCC3` [Harmaline] the value was -8.11; for `C[CH2][Hg][S]c1ccccc1C(=O)[O-].[Na+]` [Thimerosal], -3.69; for `CN1[C@@H]2CC[C@H]1C[C@@H](OC(=O)C(CO)c1ccccc1)C2` (some centres undefined) [Atropine sulfate monohydrate], 0.96.
In the case of `CCN(CC)CCOC(=O)C(O)(c1ccccc1)c1ccccc1` [Benactyzine hydrochloride], the “z-score of subpopulation abundance” value came to 1.08.
The figure for `CC[C@H]1CN2CC[C@]3(C(=O)Nc4ccccc43)[C@@H]2C[C@@H]1/C(=C\OC)C(=O)OC` [Rhynchophylline] is 0.63; for `C=CC[C@]1(O)CC[C@H]2[C@@H]3CCC4=CC(=O)CCC4=C3C=C[C@@]21C` [Altrenogest] it is -1.52.
The figure for `CN1[C@@H]2C[C@@H](OC(=O)[C@H](CO)c3ccccc3)C[C@H]1[C@@H]1O[C@@H]12` [Scopolamine HBr trihydrate] is 0.18; for `CN1C(=O)COc2c(C(=O)NC3CN4CCC3CC4)cc(Cl)cc21` (centres undefined) [Azasetron HCl] it is 0.36; for `Nc1ccncc1` [4-Aminopyridine] it is -0.8.
Take `CCOC(=O)Nc1ccc(NCc2ccc(F)cc2)cc1N` [Retigabine]: the “z-score of subpopulation abundance” value was -0.91.
Take `O=c1cccc2n1C[C@@H]1CNC[C@H]2C1` [Cytisine]: the “z-score of subpopulation abundance” value was -0.25.
As to `NCCc1c[nH]c2ccc(O)cc12` [Serotonin HCl], the “z-score of subpopulation abundance” value is 0.33.
In the case of `COc1ccc(C=O)cc1` [p-Anisaldehyde], the “z-score of subpopulation abundance” value was -0.66.
The figure for `CCCCCCCCCCCCCCCC[n+]1ccccc1` [Cetylpyridinium Chloride] is 1.27.
`C=C(C)[C@H]1Cc2c(ccc3c2O[C@@H]2COc4cc(OC)c(OC)cc4[C@@H]2C3=O)O1` [Rotenone (Barbasco)]: the “z-score of subpopulation abundance” value is -0.02.
For `NC(=O)CN1CCCC1=O` [Piracetam] the value was -0.08.
For `COc1ccc2[nH]cc(CCN)c2c1` [5-Methoxytryptamine] the value was 1.12.
Turning to `CC(=O)OCC1=C(C(=O)O)N2C(=O)C(N)C2SC1` (centres undefined) [7-Aminocephalosporanic acid], the “z-score of subpopulation abundance” value was found to be 0.52.
The figure for `CCOC(=O)Nc1ccc(NCc2ccc(F)cc2)cc1N` [Retigabine 2HCl] is -0.66.
For `COC(=O)C1=CCCN(C)C1` [Arecoline HBr], the “z-score of subpopulation abundance” value is -0.09.
The figure for `CN(C)C(=O)Oc1cccc([N+](C)(C)C)c1` [Neostigmine Bromide] is -0.26; for `CC(NC(C)(C)C)C(=O)c1cccc(Cl)c1` (centres undefined) [Amfebutamone (Bupropion) HCl] it is 0.11; for `CN1[C@@H]2C[C@@H](OC(=O)[C@H](CO)c3ccccc3)C[C@H]1[C@@H]1O[C@@H]12` [Scopolamine HBr] it is 0.09.
For `O=C(O[C@H]1C[C@H]2CC[C@@H](C1)[N+]21CCCC1)C(O)(c1ccccc1)c1ccccc1` [Trospium chloride], the “z-score of subpopulation abundance” value was -0.17.
With `CNC1CC(N)C(O)C(OC2OC(CO)C(O)C3OC4(OC(C(N)CO)C(O)C(O)C4O)OC23)C1O` (centres undefined) [Hygromycin B], the “z-score of subpopulation abundance” value stood at 0.58.
